Reference: the supplement of paper PMC6555819

System: PPARg:RXRa 30nM:10nM, anti-RXR (NR concentration 30 nM, RXRa partner concentration 10 nM)
Test: PBM binding z-score (relative to random genomic background probes); higher = stronger binding; sequences stand for … in GC…GCGATTGACAGCGTAGAATGAAGG
Summary of the method: (§1)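 Binding z-scores were set against random background probes. The data came from custom Agilent 4×180K protein-binding microarrays carrying double-stranded probes with 34-nt variable regions, incubated 1 h with ligand-free nuclear receptor dimers. Partner-specific antibodies detected binding, and scanned fluorescence was regression-normalized.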

Row | Sequence | PBM binding z-score
1 | AGTCAGAGTTCAGGACGAGGTAACGTAAAGCACG | 0.689
2 | TCAGACAGGCGAAGGTAACTCAGGTACGCAGTCG | 3.02
3 | CGCCCAAGGTCAGAGAGGTCAGTGAATGCCGAGT | 0.767
4 | GCATATAGGTAATACAAAGTGAAAGTCCGATTGT | 0.583
5 | CGAACTAGATCATCCAGGACAGTGAATACATTGA | 0.138
6 | CTACCAAGGTGAACAAGGTGGTTGATTACTATTC | -0.231
7 | ACATACGGGTCAACGAGGTTATAGCACGCGTATA | 1.99
8 | CGTCCAAGGTCAAGGTCAGTAAAAGAGACTCGAA | 2.62
9 | GCGACTGGGGCATCAGCAGGTAACCATAACTTAA | -0.0973
10 | ATATGTAGATTAGCTGGGGTCATTCAGACTAGGC | 0.88
11 | ACTAGTTGGTCAGCTGAGGTCCCACACAATTCGG | -0.52
12 | AGAGTGAGGTTATACGTAGATCAGGGAAGAAAGT | 0.329
13 | GCTAGCAGGCCATTTGGGGCACTCAATGACGGGC | -0.304
14 | GCTAGTTGGTCAGGAAAAGGTCACACACCGGTCG | 1.41
15 | CCGACTGGGGCATAAGGTTACCACAAGCCAGCCC | 0.735
16 | ACTAGTTGGTCAGCAGAGGTCACACACAATTCGG | 1.16
17 | TCTTGTAGATCAAAGGTTAAAAAAGCCGAAGCCT | 7.69
18 | CCGACTGGTGCATAAGGTTACCATAAGCCAGCCC | -0.311

System: PPARg:RXRa 90nM:30nM, anti-RXR (NR concentration 90 nM, RXRa partner concentration 30 nM)
Test: as above
Summary of the method: as §1

Row | Sequence | PBM binding z-score
19 | TGTCAAAGTTCAAAGGTAATGTAAGTATCCACAC | 7.6
20 | GCTTGTAGATCTAGGTTAAGAAAGACTAAGCTAA | 0.418
21 | TCTAGTTGGTCACGGAGGTCACATACGACGGGTA | 3.63
22 | TGAATGAGGTTAAAGATCAGCGAACGTGGCGTCG | 6.67
23 | TCTTGTACATCAATAGAGGTTAAGAAAGTGCGCT | 2.08
24 | GGAACGCGGGCAAGTTGATAGCAGAGTTTGATGG | -0.957
25 | AGTCAAAGTTCAGGACGAGGTAACGGAAAGCACG | 3.87
26 | ACAGACAGGTGAGAGAAGGTAACTCAGCTGGACG | 0.154
27 | TCATATAGGTAAATGCTAGGGGAAAGTCCGATCT | 3.25
28 | CCTTACGGGTCACTCCAGGTTATTGCATCGGAGT | 2.44
29 | GCAGACAGGAGAAACGCAGGTAACTCAGGGTGGC | -0.611
30 | CCGAGTACGTTATGGGGCATTCAGGCAACGGTGA | -0.83
31 | TCGAGTAGGCTAGTCGGGGCATTCAGCCAACATA | 0.101
32 | CCAGACAGGTGAAAGGTAACTCAGTCTGGTACGC | 6.73
33 | CTCGAAAGGTCGGTTGAGGTGAGGATACGGATAA | 1.02
34 | TTACCAAGGTGAAGGTAGTTGATCCCTCTGTAGA | 0.784
35 | CCGACCGGGGCATAAGGTTACCATAAGCCAGCCC | 0.731
36 | CATACAGGGTCAGCTCGGCCAGAGTAGGGACGGC | 1.72
37 | ACTTGTTGGTCAGCTGAGGTCACACACAATTCGG | 1.95
38 | CCTGCTAGGTAATGGTCAGCTAATCTACAGTATG | -0.424

Row | Sequence | PBM binding z-score
39 | CGTCCAGGGTCATAGGAGGTCAGTGAAGACAGAT | 4.63
40 | CCTTACGGTTCACTCCAGGTTATAGCATCGGAGT | 0.483
41 | AGTCAGAGTTCAGGACGAGGTAACGTAAAGCACG | 2.1
42 | TCAGACAGGCGAAGGTAACTCAGGTACGCAGTCG | 2.41
43 | CGCCCAAGGTCAGAGAGGTCAGTGAATGCCGAGT | 2.55
44 | GCATATAGGTAATACAAAGTGAAAGTCCGATTGT | 0.849
45 | CGAACTAGATCATCCAGGACAGTGAATACATTGA | -0.219
46 | CTACCAAGGTGAACAAGGTGGTTGATTACTATTC | 0.026
47 | ACATACGGGTCAACGAGGTTATAGCACGCGTATA | 3.86
48 | CGTCCAAGGTCAAGGTCAGTAAAAGAGACTCGAA | 4.87
49 | GCGACTGGGGCATCAGCAGGTAACCATAACTTAA | 0.285
50 | ATATGTAGATTAGCTGGGGTCATTCAGACTAGGC | 1.9
51 | ACTAGTTGGTCAGCTGAGGTCCCACACAATTCGG | -0.3
52 | AGAGTGAGGTTATACGTAGATCAGGGAAGAAAGT | 0.849
53 | GCTAGCAGGCCATTTGGGGCACTCAATGACGGGC | -0.0904
54 | GCTAGTTGGTCAGGAAAAGGTCACACACCGGTCG | 3.07
55 | CCGACTGGGGCATAAGGTTACCACAAGCCAGCCC | 2.92
56 | ACTAGTTGGTCAGCAGAGGTCACACACAATTCGG | 3.11
57 | TCTTGTAGATCAAAGGTTAAAAAAGCCGAAGCCT | 9.24
58 | CCGACTGGTGCATAAGGTTACCATAAGCCAGCCC | 0.705
